In ChEMBL document CHEMBL3988442, “University of Dundee, Small-Polar-MMV Screening Library” (2021) one finds Percent Effect data, which are given here for 21 molecules.

Molecules are shown by their SMILES.

The experiment addresses T1, Aspartate--tRNA(Asp/Asn) ligase (Mycobacterium tuberculosis (strain ATCC 25618 / H37Rv)) (UniProt P9WFW3).
T1 sequence (whole entry): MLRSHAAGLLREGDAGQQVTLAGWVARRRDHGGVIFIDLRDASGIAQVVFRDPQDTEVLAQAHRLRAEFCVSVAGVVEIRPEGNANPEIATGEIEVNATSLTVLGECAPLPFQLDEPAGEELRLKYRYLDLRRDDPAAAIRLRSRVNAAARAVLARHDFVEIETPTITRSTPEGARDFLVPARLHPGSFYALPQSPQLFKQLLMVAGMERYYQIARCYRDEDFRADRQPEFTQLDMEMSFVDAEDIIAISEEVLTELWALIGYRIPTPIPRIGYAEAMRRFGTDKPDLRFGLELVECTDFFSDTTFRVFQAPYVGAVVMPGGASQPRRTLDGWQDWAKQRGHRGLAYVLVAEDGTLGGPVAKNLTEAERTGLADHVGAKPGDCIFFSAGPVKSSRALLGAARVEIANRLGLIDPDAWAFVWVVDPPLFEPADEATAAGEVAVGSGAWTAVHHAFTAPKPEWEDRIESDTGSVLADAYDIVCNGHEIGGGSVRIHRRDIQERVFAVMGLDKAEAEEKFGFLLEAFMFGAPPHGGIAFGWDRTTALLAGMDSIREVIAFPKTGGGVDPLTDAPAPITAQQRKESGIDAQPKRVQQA
The experiment can be described thus: Assay for Asp RNA synthetase-1 from Mycobacterium tuberculosis. The experiment is classed as functional. As to conditions: 30 µM. Set-up: scale not given: in the data most compounds retested in dose-response had high values.
As to `CCS(=O)(=O)CC(=O)NC(c1ccccc1)C1CCCCC1` (stereo unspecified), the Percent Effect was found to be 3.23%.

Consider `CC(C)c1nnc2ccc(N3CCC(C(N)=O)CC3)nn12`, for which the Percent Effect was -3.92%.

Take `Cc1cnn(C2CCCN(C(=O)c3sccc3-n3cnnn3)C2)c1` (stereo unspecified): the Percent Effect was -2.01%.

With `CC(C)C(C(=O)N1CCN(Cc2ccncc2)CC1)n1cncn1` (stereo unspecified), the Percent Effect came out at 7.46%.

Consider `CC1CN(c2ccc(CNC(=O)c3ccn(C)c(=O)c3)cn2)CCO1` (stereo unspecified), for which the Percent Effect was -6.51%.

For `O=C(CC1CCCCC1)N1CCN(C(=O)NCc2ccccn2)CC1`, the Percent Effect amounted to 2.1%.

Take `CC(C)(C)NC(=O)CNC(=O)CCc1ccccc1Br`: the Percent Effect is 0.279%.

As for `Cc1sc(NC(=O)CN(C)S(C)(=O)=O)c(C#N)c1C`, the Percent Effect came to 1.76%.

As to `CCC(=O)Nc1ccc2c(c1)CN(C(=O)c1ccco1)CC2`, the Percent Effect is -3.28%.

As for `CCCc1noc(CN2CCCC2c2ccsc2)n1` (stereo unspecified), the Percent Effect is -3.91%.

On to `CC(C)n1ncc2c1NC(=O)CC21C(=O)Nc2c(Cl)cccc21` (stereo unspecified), for which the Percent Effect was 4.56%.

For the molecule `CS(=O)(=O)NC1CCCN(C(=O)NCc2cc[nH]n2)C1` (stereo unspecified), the Percent Effect is -0.0288%.

Consider `CC(c1cccc(S(N)(=O)=O)c1)N(C)CCOc1ccccc1` (stereo unspecified), for which the Percent Effect came out at 0.185%.

Consider `CCCc1nc(CN2CCN(Cc3noc(CCC)n3)CC2)no1`, for which the Percent Effect is -5.2%.

`CCn1ccnc1CN1CCC(CCC(=O)Nc2ccccc2Cl)CC1`: the Percent Effect was -0.673%.

Regarding `COCCNC(=O)C(C)n1cc(Br)cn1` (stereo unspecified), the Percent Effect was determined as 9.87%.

Consider `Fc1cccnc1OC[C@@]12CCO[C@@H]1CCN(CC1CCOCC1)C2`, for which the Percent Effect stood at 0.353%.

As for `CC(C)c1nn(C)c(Cl)c1CNCC(O)c1cccc(F)c1` (stereo unspecified), the Percent Effect was -0.173%.

`Cc1ccoc1C(=O)NC1CCN(Cc2csc3c(F)cccc23)CC1`: the Percent Effect is -0.83%.

As for `CC(=O)N1N=C(c2ccccc2)OC1C(=O)NCCc1cccc(Cl)c1` (stereo unspecified), the Percent Effect is -3.19%.

For the molecule `O=C(CSCC1CC1)N1CCCC(c2nccn2Cc2ccncc2)C1` (stereo unspecified), the Percent Effect is -7.86%.
